Assay results: the supplement of paper PMC10849652
About 8,800 targets were measured; listed, in parts, are those with a hit and a random draw of the rest. About 0.5% of all pairs of compound and target were hits. Unmarked numbers belong to inactive results.

What was measured:
Experiment in all cases: log2 fold change, soluble protein after heating vs DMSO (PISA); higher = thermal stabilisation; K562 lysate, 10 uM; active = over 0.2 and 3.5 SD of the protein, either way, in both replicates (recomputed)
vemurafenib = compound: CCCS(=O)(=O)Nc1ccc(F)c(C(=O)c2c[nH]c3ncc(-c4ccc(Cl)cc4)cc23)c1F [vemurafenib]
Summary of the method: (§1)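 The values are log-two fold changes in thermal stability compared with solvent controls and come from duplicates. They were obtained by TMTpro 16plex LC-MS/MS, with channel sums equalised, on the supernatant after 21,000xg for 90 min. That supernatant came from crude K562 extract at 1 mg/mL protein treated with 10 μM compound for 30 min, heated for 3 min across 48°C-58°C, pooled and brought to 0.5% NP-40 at 4°C.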

[1] = compound: CCCS(=O)(=O)Nc1ccc(F)c(C(=O)c2c[nH]c3ncc(Cl)cc23)c1F
Summary of the method: as §1

barasertib = compound: CCN(CCCOc1ccc2c(Nc3cc(CC(=O)Nc4cccc(F)c4)[nH]n3)ncnc2c1)CCOP(=O)(O)O [barasertib]
Summary of the method: as §1

[2] = compound: CC[C@@H]1C(=O)N(C)c2cnc(Nc3ccc(C(=O)NC4CCN(C)CC4)cc3OC)nc2N1C1CCCC1
Summary of the method: as §1

volasertib = compound: CC[C@@H]1C(=O)N(C)c2cnc(Nc3ccc(C(=O)N[C@H]4CC[C@H](N5CCN(CC6CC6)CC5)CC4)cc3OC)nc2N1C(C)C [volasertib]
Summary of the method: as §1

[3] = compound: CCn1c(C(=O)N(C2CC2)C2CC2)cc2c3c(ncn3C)c(Nc3cc(C)n(C)n3)nc21
Summary of the method: as §1

[4] = compound: CCn1cc(-c2ccnc3[nH]c(-c4cccc(CN(C)C)c4)cc23)c(-c2ccc(NC(=O)N(C)C)cc2)n1
Summary of the method: as §1

[5] = compound: CN1CCC(CNc2ccc3ncc(-c4cccc(OC(F)(F)F)c4)n3n2)CC1
Summary of the method: as §1

saracatinib = compound: CN1CCN(CCOc2cc(OC3CCOCC3)c3c(Nc4c(Cl)ccc5c4OCO5)ncnc3c2)CC1 [saracatinib]
Summary of the method: as §1

sotrastaurin = compound: CN1CCN(c2nc(C3=C(c4c[nH]c5ccccc45)C(=O)NC3=O)c3ccccc3n2)CC1 [sotrastaurin]
Summary of the method: as §1

alvocidib = compound: CN1CC[C@H](c2c(O)cc(O)c3c(=O)cc(-c4ccccc4Cl)oc23)[C@H](O)C1 [alvocidib]
Summary of the method: as §1

Tubastatin A = compound: CN1CCc2c(c3ccccc3n2Cc2ccc(C(=O)NO)cc2)C1 [Tubastatin A]
Summary of the method: as §1

[6] = compound: CNC(=O)C1=CC=CC=C1NC2=NC(=NC=C2Cl)NC3=C(C=C(C=C3)N4CCOCC4)OC
Summary of the method: as §1

defactinib = compound: CNC(=O)c1ccc(Nc2ncc(C(F)(F)F)c(NCc3nccnc3N(C)S(C)(=O)=O)n2)cc1 [defactinib]
Summary of the method: as §1

[7] = compound: CNc1nc(-c2ccc3c(N)n[nH]c3c2)cc(N2C[C@@H](C(=O)NC3CCCCC3)CC[C@H]2C)n1
Summary of the method: as §1

encorafenib = compound: COC(=O)N[C@@H](C)CNc1nccc(-c2cn(C(C)C)nc2-c2cc(Cl)cc(NS(C)(=O)=O)c2F)n1 [encorafenib]
Summary of the method: as §1

[8] = compound: COC(=O)[C@H](CCSC)NC(=O)C1=C(C=C(C=C1)NC[C@H](CS)N)C2=CC=CC=C2
Summary of the method: as §1

alisertib = compound: COc1cc(Nc2ncc3c(n2)-c2ccc(Cl)cc2C(c2c(F)cccc2OC)=NC3)ccc1C(=O)O [alisertib]
Summary of the method: as §1

[9] = compound: COc1cc2nc(-c3cc(F)ccc3O)nc(N[C@@H]3CNC[C@H]3C(C)(C)O)c2cc1OC
Summary of the method: as §1

gefitinib = compound: COc1cc2ncnc(Nc3ccc(F)c(Cl)c3)c2cc1OCCCN1CCOCC1 [gefitinib]
Summary of the method: as §1

Chain of UniProt Q9Y6M4 (Q9Y6M4 whole entry, looked up): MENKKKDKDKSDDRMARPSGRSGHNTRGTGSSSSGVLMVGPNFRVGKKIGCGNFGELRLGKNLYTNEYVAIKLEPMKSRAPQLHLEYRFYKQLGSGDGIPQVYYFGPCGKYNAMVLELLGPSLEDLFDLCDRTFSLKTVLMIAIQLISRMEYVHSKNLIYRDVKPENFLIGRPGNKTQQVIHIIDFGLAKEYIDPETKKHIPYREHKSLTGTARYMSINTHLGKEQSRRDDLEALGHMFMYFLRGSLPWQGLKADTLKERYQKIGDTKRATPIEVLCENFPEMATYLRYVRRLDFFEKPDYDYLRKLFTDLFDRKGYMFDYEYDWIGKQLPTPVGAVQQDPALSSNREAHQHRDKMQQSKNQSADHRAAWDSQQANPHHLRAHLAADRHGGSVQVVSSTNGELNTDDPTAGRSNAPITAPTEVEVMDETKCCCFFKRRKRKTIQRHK
Chain of UniProt Q7Z460 (Q7Z460 whole entry, looked up): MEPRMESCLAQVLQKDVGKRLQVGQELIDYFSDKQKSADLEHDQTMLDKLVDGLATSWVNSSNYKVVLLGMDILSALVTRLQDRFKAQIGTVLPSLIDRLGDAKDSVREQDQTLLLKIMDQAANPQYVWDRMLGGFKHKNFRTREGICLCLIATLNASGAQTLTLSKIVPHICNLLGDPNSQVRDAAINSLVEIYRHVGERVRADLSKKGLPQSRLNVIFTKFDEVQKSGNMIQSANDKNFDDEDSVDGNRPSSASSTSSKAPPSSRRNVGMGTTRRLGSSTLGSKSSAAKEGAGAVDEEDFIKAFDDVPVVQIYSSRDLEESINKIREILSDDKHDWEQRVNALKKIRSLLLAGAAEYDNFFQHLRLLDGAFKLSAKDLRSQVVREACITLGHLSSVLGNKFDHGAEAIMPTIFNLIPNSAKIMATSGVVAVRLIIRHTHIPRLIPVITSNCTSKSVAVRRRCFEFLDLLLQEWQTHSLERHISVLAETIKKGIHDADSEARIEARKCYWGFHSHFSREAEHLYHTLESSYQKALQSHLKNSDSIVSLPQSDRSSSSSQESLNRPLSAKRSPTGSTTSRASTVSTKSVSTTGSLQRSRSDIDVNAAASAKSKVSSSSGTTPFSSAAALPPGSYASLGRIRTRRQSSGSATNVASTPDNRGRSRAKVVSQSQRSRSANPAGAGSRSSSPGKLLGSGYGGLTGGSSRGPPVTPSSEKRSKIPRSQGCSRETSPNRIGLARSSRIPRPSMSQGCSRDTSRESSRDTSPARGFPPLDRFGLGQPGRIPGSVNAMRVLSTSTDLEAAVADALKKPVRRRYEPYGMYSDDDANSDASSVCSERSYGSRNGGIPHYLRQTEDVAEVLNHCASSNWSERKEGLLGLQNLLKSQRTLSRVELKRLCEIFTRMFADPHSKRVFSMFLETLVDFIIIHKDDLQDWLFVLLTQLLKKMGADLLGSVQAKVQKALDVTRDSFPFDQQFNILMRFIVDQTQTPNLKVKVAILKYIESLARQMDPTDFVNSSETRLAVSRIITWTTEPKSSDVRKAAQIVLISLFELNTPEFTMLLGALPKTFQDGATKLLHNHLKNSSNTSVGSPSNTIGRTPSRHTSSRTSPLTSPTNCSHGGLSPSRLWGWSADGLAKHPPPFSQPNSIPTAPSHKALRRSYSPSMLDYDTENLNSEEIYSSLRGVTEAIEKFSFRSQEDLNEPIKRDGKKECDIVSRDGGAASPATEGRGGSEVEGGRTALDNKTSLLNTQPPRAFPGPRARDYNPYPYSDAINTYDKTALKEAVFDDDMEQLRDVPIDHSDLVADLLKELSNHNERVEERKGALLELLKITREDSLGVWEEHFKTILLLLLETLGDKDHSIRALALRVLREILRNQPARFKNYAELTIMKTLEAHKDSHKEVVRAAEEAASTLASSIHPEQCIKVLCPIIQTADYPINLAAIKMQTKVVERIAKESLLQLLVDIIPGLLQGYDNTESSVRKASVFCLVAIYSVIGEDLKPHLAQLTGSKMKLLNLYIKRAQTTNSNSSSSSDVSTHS
Chain of UniProt P57737 (P57737 whole entry, looked up): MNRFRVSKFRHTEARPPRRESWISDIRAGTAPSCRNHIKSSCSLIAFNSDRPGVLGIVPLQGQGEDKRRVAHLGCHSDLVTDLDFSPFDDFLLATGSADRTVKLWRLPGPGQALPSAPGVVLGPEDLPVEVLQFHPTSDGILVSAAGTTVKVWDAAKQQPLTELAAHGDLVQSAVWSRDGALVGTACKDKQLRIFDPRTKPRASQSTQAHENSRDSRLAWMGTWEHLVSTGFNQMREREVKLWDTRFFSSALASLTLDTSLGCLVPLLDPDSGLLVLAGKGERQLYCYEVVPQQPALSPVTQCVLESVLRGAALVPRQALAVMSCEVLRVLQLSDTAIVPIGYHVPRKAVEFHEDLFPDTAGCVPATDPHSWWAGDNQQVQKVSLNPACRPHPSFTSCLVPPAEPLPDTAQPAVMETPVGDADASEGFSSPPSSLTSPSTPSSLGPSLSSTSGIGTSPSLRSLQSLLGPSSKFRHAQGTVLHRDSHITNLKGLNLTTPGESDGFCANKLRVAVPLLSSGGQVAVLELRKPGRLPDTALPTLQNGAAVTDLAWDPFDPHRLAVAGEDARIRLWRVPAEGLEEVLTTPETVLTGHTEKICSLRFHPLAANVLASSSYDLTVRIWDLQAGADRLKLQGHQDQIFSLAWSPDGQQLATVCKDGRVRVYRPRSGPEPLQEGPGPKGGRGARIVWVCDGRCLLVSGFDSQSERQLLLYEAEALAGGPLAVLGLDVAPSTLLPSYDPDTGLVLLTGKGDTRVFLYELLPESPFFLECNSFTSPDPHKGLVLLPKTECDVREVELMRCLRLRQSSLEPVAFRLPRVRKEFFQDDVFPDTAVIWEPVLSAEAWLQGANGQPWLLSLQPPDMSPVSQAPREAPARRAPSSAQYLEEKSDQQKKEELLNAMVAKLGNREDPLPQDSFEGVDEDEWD
Chain of UniProt O75534 (O75534 whole entry, looked up): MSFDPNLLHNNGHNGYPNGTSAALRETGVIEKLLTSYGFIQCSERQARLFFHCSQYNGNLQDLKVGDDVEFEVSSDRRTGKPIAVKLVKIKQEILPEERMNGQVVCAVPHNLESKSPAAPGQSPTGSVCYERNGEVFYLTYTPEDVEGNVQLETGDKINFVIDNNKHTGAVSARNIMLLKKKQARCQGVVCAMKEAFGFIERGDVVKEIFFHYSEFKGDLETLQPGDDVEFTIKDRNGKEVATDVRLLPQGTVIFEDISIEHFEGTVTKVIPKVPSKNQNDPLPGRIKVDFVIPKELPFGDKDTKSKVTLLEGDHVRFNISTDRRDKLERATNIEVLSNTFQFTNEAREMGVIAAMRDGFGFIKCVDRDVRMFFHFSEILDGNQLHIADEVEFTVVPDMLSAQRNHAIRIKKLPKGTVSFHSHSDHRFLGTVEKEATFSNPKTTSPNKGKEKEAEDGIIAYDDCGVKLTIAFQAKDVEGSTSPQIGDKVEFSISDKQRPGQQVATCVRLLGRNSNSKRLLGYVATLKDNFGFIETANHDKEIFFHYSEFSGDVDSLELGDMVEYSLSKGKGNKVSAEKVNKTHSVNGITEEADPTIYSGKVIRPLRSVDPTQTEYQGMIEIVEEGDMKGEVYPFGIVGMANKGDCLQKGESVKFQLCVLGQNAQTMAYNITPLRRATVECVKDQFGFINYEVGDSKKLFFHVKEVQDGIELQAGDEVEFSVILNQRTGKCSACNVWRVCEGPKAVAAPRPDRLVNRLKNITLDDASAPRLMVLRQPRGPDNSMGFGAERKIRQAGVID
Chain of UniProt O60762 (O60762 whole entry, looked up): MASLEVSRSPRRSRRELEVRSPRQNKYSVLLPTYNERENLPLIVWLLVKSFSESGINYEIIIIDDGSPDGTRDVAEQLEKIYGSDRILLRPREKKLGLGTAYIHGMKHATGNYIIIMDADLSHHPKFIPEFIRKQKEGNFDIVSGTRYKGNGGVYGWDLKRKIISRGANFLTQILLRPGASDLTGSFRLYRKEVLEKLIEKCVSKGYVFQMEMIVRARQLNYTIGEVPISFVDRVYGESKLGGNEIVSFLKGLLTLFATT
Chain of UniProt Q6PJW8 (Q6PJW8 whole entry, looked up): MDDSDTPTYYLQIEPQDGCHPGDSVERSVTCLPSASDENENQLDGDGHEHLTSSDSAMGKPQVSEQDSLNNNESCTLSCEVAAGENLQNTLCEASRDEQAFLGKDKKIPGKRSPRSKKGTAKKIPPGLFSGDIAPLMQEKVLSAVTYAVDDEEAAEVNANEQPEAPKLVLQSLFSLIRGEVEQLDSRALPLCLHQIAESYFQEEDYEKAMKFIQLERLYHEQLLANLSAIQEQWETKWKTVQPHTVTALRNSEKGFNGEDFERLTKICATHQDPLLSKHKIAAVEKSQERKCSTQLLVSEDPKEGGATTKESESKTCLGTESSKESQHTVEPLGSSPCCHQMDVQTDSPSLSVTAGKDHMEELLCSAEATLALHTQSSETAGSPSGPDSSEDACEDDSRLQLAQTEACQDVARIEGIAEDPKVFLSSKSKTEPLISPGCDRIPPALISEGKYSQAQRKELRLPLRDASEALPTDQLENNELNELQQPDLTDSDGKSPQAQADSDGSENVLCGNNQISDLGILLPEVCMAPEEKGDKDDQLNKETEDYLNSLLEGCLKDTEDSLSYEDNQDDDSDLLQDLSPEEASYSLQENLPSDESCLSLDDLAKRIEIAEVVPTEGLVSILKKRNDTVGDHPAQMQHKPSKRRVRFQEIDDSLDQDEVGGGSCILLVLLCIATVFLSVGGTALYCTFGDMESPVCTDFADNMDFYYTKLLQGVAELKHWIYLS
Chain of UniProt Q16527 (Q16527 whole entry, looked up): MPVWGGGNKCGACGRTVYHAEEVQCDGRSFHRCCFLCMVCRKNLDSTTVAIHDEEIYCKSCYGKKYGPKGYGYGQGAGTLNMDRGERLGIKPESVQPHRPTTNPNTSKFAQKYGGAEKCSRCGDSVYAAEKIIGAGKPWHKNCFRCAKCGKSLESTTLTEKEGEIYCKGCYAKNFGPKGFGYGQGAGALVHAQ
Chain of UniProt Q9H5X1 (Q9H5X1 whole entry, looked up): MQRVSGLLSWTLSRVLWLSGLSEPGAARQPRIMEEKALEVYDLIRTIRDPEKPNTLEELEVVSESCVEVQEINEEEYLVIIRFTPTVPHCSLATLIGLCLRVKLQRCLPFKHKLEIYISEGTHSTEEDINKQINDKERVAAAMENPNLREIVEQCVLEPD

Target	log2 fold change (vemurafenib)	log2 fold change [1]	log2 fold change (barasertib)	log2 fold change [2]	log2 fold change (volasertib)	log2 fold change [3]	log2 fold change [4]	log2 fold change [5]	log2 fold change (saracatinib)	log2 fold change (sotrastaurin)	log2 fold change (alvocidib)	log2 fold change (Tubastatin A)	log2 fold change [6]	log2 fold change (defactinib)	log2 fold change [7]	log2 fold change (encorafenib)	log2 fold change [8]	log2 fold change (alisertib)	log2 fold change [9]	log2 fold change (gefitinib)
DGCR8 (UniProt Q8WYQ5)	-0.022	0.031	0.062	-0.046	-0.021	0.015	-0.052	0.066	0.042	0.04	0.009	-0.115	-0.009	-0.046	0.042	0.018	0.081	0.022	0.027	-0.034
DARS (UniProt P14868)	0.02	0.021	0.021	-0.099	-0.043	0.062	0.026	-0.012	0.018	0.011	0.012	-0.119	-0.012	0.012	-0.061	0.028	0.049	0.038	0.003	-0.014
CIAO2A (UniProt Q9H5X1)	-0.028	-0.032	0.094	-0.042	-0.007	0.026	0.233	-0.203	0.033	0.034	0.034	0.04	0	-0.002	0.109	0.026	-0.052	0.089	0.009	0.088
CLASP1 (UniProt Q7Z460)	0.025	0.013	0.048	-0.03	-0.018	0.039	-0.043	0.042	0.028	-0.022	-0.057	-0.032	-0.005	-0.037	-0.006	0.058	0.009	0.036	-0.001	0.018
CIC (UniProt I3L2J0)	-0.077	-0.043	0.4 (active)	-0.057	-0.032	0.001	-0.05	-0.004	0.021	-0.016	0.005	-0.03	0.072	0.041	0.035	-0.002	0.052	-0.027	0.158	-0.098
CNST (UniProt Q6PJW8)	0.002	-0.026	-0.07	0.079	-0.008	0.02	-0.066	0.019	0.033	0.039	0	-0.055	0.043	0.041	-0.027	0.03	-0.096	-0.031	0.024	0.002
DPM1 (UniProt O60762)	0.055	0.004	-0.021	0.039	0.001	-0.012	-0.013	-0.058	0.036	0.028	0.084	0.055	-0.005	0.037	0.041	0.01	0.083	0.047	0.013	-0.041
DOCK8 (UniProt Q8NF50)	0.005	0.013	0.034	-0.075	-0.065	0.04	0	-0.033	0.012	0.023	0.019	-0.098	0.007	0.001	-0.073	0.003	0.05	-0.01	0.014	0.005
CIC (UniProt I3L1Q4)			-0.169																	
DONSON (UniProt Q9NYP3)		0.017	-0.03		0.026	-0.036	-0.026	-0.206	0.013	0.016	0.04	-0.079	0.069		0.005			-0.05	0.028	0.075
CLIP1 isoform 2 (UniProt P30622)		0.112	-0.083	0.073	0.055	-0.04	-0.488	0.02	0.028	-0.026	0.029	0.117	-0.085		0.088	-0.012	-0.015	-0.033	-0.017	-0.005
CHFR (UniProt Q96EP1)	-0.252	0.063		-0.013	0.043	0.052			0.052	0.033		-0.052	0.004	-0.61 (active)	-0.032	0.063	-0.084	0.033	0.008	-0.03
COPS9 (UniProt Q8WXC6)		-0.075			0.062	-0.197						-0.272	0.087						0.163	
CSNK1G3 isoform 4 (UniProt Q9Y6M4)		-0.238			0.111														0.53	
DHRS13 (UniProt Q6UX07)		0.291	0.236		-0.274	0.077			-0.031	0.095		-0.087	-0.083		0.004			-0.211	-0.138	0.036
CLASP1 isoform 4 (UniProt Q7Z460)	0.272												0.046	0.223				0.063		0.107
DBF4 (UniProt Q9UBU7)	0.001		0.054	-0.015		0.001	-0.003	-0.245	0.001	-0.004	-0.118	-0.072	-0.025	-0.023	-0.058	0.04	-0.072	-0.028		-0.029
CRLS1 (UniProt Q9UJA2)		0.063	0.014		0.005	0.017	0.022	-0.301		-0.008	0.056	0.007	0.068					0.076	-0.017	0.079
COL6A3 (UniProt P12111)			0.347			0.086	0.254	-0.19	-0.039	0.031	0.045	0.017	-0.126		0.13			-0.323		0.164
CSNK2A1, A0A2R8Y4D6		0.107			-0.325														0.06	
CORO7 (UniProt P57737)	-0.143			0.089		-0.025	0.321	0.165	0.166	0.137	0.001	0.011	-0.092	0.191	-0.05	-0.081	0.061	0.259		-0.062
CSRP2 (UniProt Q16527)			0.078	0.052			0.09	0.126		-0.351 (active)	-0.028					-0.046	-0.056			
CSDE1 isoform 3 (UniProt O75534)		-0.014	0.05		-0.193	0.113	-0.064	-0.104		0.07	0.029	-0.014						-0.011	0.28	-0.09
CSAD isoform 3 (UniProt Q9Y600)			0.456 (active)			0.001				-0.003		0.082	-0.044							
